For 34 compounds, cell viability, % of control (lower = more cytotoxic) results are on record in PubChem BioAssay (NCATS).

The nature of the assay: High-throughput drug toxicity screening in the BPDCN cell line Gen2.2 (AID 1224824).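 Also: cells exposed to compounds for 48 h before reading.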 The settings on record: Gen2.2 BPDCN cells; at 45.8 µM (top of the series) unless noted. The method in brief: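 Gen2.2 cells, 500 per well in phenol red-free RPMI with 10% FBS, exposed to compounds 48 h at 37 C, 5% CO2; viability by CellTiter-Glo luminescence. Percent activity scaled to DMSO (100%) and 9.2 uM bortezomib final (0%).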
Consider `CCCCc1ccc(NS(=O)(=O)c2ccc(C)c(C(=O)N3CCN(c4cccc(C)c4C)CC3)c2)cc1`, for which the cell viability, % of control (lower = more cytotoxic) stood at 425%.

In the case of `Cc1cccc2c1CC[C@H](CN1CCC(c3c(Cl)cccc3Cl)CC1)C[C@@H]2O`, the cell viability, % of control (lower = more cytotoxic) was 140%. As to `CC[C@]1(O)C[C@H]2CN(CCC3=c4ccccc4=N[C]3[C@@](C(=O)OC)(c3cc4c(cc3OC)N(C)[C@H]3[C@@](O)(C(N)=O)[C@H](O)[C@]5(CC)C=CCN6CC[C@]43[C@@H]65)C2)C1`, the cell viability, % of control (lower = more cytotoxic) was 14.7%.

In the case of `O=c1[nH]c(=O)n([C@H]2C[C@@H](O)[C@@H](CO)O2)cc1I`, the cell viability, % of control (lower = more cytotoxic) was determined as 138%. Then `Cc1nc(NC(=O)N2CCC[C@@H]2C(N)=O)sc1-c1csc(C(C)(C)C)n1`, with 14.1%; and `O=C(Nc1ccc(OC(F)(F)F)cc1)c1sccc1NCc1ccnc2ccccc12`, with 42.4%; and `O=C1CN2Cc3c(ccc(Cl)c3Cl)N=C2N1`, with 198%.

Consider `Cc1c(C(=O)Nc2ccc(N3C[C@@H](C)O[C@@H](C)C3)nc2)cccc1-c1ccc(OC(F)(F)F)cc1`, for which the cell viability, % of control (lower = more cytotoxic) was 10.2%.

With `CC(C)C[C@@H](C(=O)N[C@H](C(=O)OC1CCCC1)c1ccccc1)[C@H](O)C(=O)NO`, the cell viability, % of control (lower = more cytotoxic) was found to be 6.81%. Then `NCC1CCC(C(=O)O)CC1` (centres undefined), with 110%; and `CN(C)CCN(C)C(=O)c1ccc(NC(=O)Nc2ccc(-c3nc(N4CCOCC4)c4ccn(CC(F)(F)F)c4n3)cc2)cc1`, with 4.33%. Turning to `CCOC(=O)c1c(CSc2ccccc2)n(C)c2cc(Br)c(O)c(CN(C)C)c12`, the cell viability, % of control (lower = more cytotoxic) was determined as 164%.

Regarding `CCc1cc(-c2n[nH]c(C)c2-c2ccc3c(c2)OCCO3)c(O)cc1O`, the cell viability, % of control (lower = more cytotoxic) turned out to be 7.68%. For `CC(=O)NCCC(=O)N[C@@H](CCC(N)=O)C(=O)N[C@@H](CO)C(=O)N[C@@H](CCC(N)=O)C(=O)N[C@@H](CCC(N)=O)C(=O)N[C@H](C(=O)N[C@@H](Cc1ccccc1)C(=O)N[C@]1(C)CCCCCCC=CCCC[C@@](C)(C(=O)N[C@@H](CCC(N)=O)C(=O)N[C@@H](CC(N)=O)C(N)=O)NC(=O)[C@H](CC(C)C)NC(=O)[C@H](CC(C)C)NC(=O)[C@@H](CCCNC(=N)N)NC(=O)[C@H](Cc2c[nH]c3ccccc23)NC(=O)[C@H](CC(C)C)NC(=O)[C@H](CC(N)=O)NC1=O)[C@H](C)O`, the cell viability, % of control (lower = more cytotoxic) worked out at 27%.

As for `Cc1ccccc1C(C(=O)NC1CCCCC1)N(C(=O)CNc1ccc(C#N)cc1)c1cccc(F)c1` (centres undefined), the cell viability, % of control (lower = more cytotoxic) is 161%. Turning to `CC[C@H]1OC(=O)[C@H](C)[C@@H](O[C@H]2C[C@@](C)(OC)[C@@H](O)[C@H](C)O2)[C@H](C)[C@@H](O[C@@H]2O[C@H](C)C[C@H](N(C)C)[C@H]2O)[C@](C)(O)C[C@H](C)C(=NOCOCCOC)[C@H](C)[C@@H](O)[C@]1(C)O`, the cell viability, % of control (lower = more cytotoxic) was determined as 129%.

In the case of `COc1ccc(CCC(=O)Nc2nc3ccc(Cl)cc3s2)cc1OC`, the cell viability, % of control (lower = more cytotoxic) was 135%. Next, `COc1ccc(Cn2ccc3ccc(C(=O)NO)cc32)cc1`: 250%; `O=C(O)CCC=CCC[C@@H]1[C@H](N2CCCCC2)[C@@H](O)C[C@@H]1OCc1ccc(-c2ccccc2)cc1`: 169%. For `C[C@H](CCC(=O)O)[C@H]1CC[C@H]2[C@H]3[C@@H](CC[C@]12C)[C@@]1(C)CC[C@@H](O)C[C@H]1C[C@@H]3O`, the cell viability, % of control (lower = more cytotoxic) is 75.1%. `O=C(CO)N1CCC(c2[nH]nc(-c3ccc(Cl)cc3)c2-c2ccncn2)CC1`: the cell viability, % of control (lower = more cytotoxic) was 421%. In the case of `O=C(Nc1ncc(SCCN2CCCC2)s1)[C@]1(c2ccc(S(=O)(=O)C3CC3)cc2)C[C@@H]1C1CCCCC1`, the cell viability, % of control (lower = more cytotoxic) is 116%. As to `CCOC(=O)[C@@H](N)CCC(=O)N[C@@H](CSCc1ccccc1)C(=O)N[C@@H](C(=O)OCC)c1ccccc1`, the cell viability, % of control (lower = more cytotoxic) is 39.6%. Then `N#CC(=C1Nc2ccccc2S1)c1ccnc(OCc2ccc(CN3CCOCC3)cc2)n1`, with 5.77%; and `Cc1ccc(S(=O)(=O)Nc2nc3ccccc3nc2Nc2ccc3nsnc3c2)cc1`, with 7.38% [at 23.2 µM].

With `CC1=C(CC(=O)O)c2cc(F)ccc2C1=Cc1ccc(S(C)=O)cc1` (centres undefined), the cell viability, % of control (lower = more cytotoxic) was 6.5%.

`O=c1[nH]nc(OCCCc2ccc(Cl)cc2)c(NCc2cccnc2)c1Br`: the cell viability, % of control (lower = more cytotoxic) amounted to 9.32%. With `COc1cc2c(cc1Cc1cccc(Cl)c1F)c(=O)c(C(=O)O)cn2[C@H](CO)C(C)C`, the cell viability, % of control (lower = more cytotoxic) was 19.1%. Next, `CC(C)C[C@@H](N)[C@H](O)C(=O)N[C@H](C(=O)N[C@H](C(=O)N[C@@H](CC(=O)O)C(=O)O)C(C)C)C(C)C`: 128%.

As to `C=C1[C@H](n2cnc3c(=O)[nH]c(N)nc32)C[C@H](O)[C@H]1CO`, the cell viability, % of control (lower = more cytotoxic) came to 147%. In the case of `C[C@@H](O[C@H]1OCCN(Cc2n[nH]c(=O)[nH]2)[C@@H]1c1ccc(F)cc1)c1cc(C(F)(F)F)cc(C(F)(F)F)c1`, the cell viability, % of control (lower = more cytotoxic) was 39.1%. In the case of `CCC(=O)NCC[C@@H]1CCc2ccc3c(c21)CCO3`, the cell viability, % of control (lower = more cytotoxic) was 184%. As for `O[C@@H](COc1cccc2ncccc12)CN1CCN(C2c3ccccc3[C@@H]3[C@H](c4ccccc42)C3(F)F)CC1` (some centres undefined), the cell viability, % of control (lower = more cytotoxic) was 4.83%. Then `Cc1csc(-c2nnc(Nc3ccc(Oc4ncccc4-c4ccnc(N)n4)cc3)c3ccccc23)c1`, with 24.7%.
